Source: PubChem (National Center for Advancing Translational Sciences (NCATS))
Luciferase inh: blocks purified firefly luciferase enzyme activity. purified P. pyralis luciferase, luminescence, biochemical. Potency, µM (titrated, usually from 115 µM), actives largely listed as inhibitors. 76,000 compounds, 2.5% hits. AID 1347043; further: on the % scale 0 is the no-effect control and ±100 the full control effect; nearly all actives have a fitted effect of over 65% in size
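Luminescence read by CCD imaging after purified firefly luciferase (10nM final) was added to substrate buffer holding 10uM D-luciferin and 10uM ATP, pH 7.5, pre-dosed with compound.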
NIH3T3 tox: NIH 3T3 cell cytotoxicity | Potency, µM (doses to about 96.7 µM), without a hit: at the top dose activity change, negative = cytotoxicity, hits mostly inhibitors | NIH 3T3 viability, CellTiter-Glo ATP luminescence, 48-72 h | 94,000 compounds, 4.3% hits; further: on the % scale 0 is the no-effect control and ±100 the full control effect; nearly all actives have a fitted effect of over 55% in size
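Cells were seeded at 400 per well, treated with pin-transferred compound, and kept 48 or 72 hr at 37 °C before CellTiter-Glo addition and luminescence imaging of cellular ATP.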
NPR1 antag: blocks ANP-stimulated signaling of human Npr1 receptor; P16066; 76,000 compounds, 1.6% hits; Potency, µM (top dose mostly 46.3 µM), inactives show top-dose activity change, negative = inhibition, most hits filed as inhibitors; HEK293 hNpr1 GloSensor cGMP, ANP-stimulated luminescence; AID 1347048; calls by dose curve; further: on the % scale 0 is the no-effect control and ±100 the full control effect; nearly all actives have a fitted effect of over 60% in size
Target sequence (P16066 whole entry, looked up): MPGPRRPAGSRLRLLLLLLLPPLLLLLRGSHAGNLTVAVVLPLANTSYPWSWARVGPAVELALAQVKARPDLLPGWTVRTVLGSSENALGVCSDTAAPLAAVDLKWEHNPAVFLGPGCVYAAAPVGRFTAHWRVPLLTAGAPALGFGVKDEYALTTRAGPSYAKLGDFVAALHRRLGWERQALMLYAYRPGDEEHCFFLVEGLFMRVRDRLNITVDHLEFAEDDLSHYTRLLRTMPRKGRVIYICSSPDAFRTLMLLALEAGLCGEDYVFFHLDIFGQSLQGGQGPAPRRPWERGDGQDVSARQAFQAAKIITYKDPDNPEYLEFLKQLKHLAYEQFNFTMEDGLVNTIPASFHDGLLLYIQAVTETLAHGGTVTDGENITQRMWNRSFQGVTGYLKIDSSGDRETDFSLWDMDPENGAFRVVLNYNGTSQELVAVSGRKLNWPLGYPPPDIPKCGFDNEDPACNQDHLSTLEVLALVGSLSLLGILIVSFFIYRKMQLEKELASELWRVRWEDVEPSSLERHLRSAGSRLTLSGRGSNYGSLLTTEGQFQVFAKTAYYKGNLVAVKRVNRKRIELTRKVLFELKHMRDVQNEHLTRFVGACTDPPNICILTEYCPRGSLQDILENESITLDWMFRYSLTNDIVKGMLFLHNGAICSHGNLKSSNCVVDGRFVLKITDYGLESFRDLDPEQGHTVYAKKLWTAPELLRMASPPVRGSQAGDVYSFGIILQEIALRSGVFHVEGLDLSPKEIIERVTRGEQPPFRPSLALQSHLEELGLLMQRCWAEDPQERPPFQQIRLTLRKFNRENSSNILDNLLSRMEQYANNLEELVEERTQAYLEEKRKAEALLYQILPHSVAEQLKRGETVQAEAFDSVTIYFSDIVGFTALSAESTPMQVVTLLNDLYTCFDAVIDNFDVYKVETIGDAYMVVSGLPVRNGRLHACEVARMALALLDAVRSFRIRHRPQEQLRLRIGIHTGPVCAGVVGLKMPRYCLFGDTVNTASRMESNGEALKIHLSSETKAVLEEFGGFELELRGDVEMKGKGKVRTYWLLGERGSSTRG
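Compound pre-incubated 30 min at room temperature on GloSensor-loaded HEK293 cells stably carrying hNpr1 and the pGS-40F cGMP biosensor. Stimulation uses hNppA at 0.1 nM final; luminescence is taken at baseline and 20 min post-agonist.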
HEK293 tox: kills HEK 293 cells; HEK 293 viability, ATP luminescence (CellTiter-Glo), 48-72 h; Potency, µM (top dose mostly 115 µM), inactives show at the highest dose activity change, negative = cytotoxicity, usual class: inhibitors; 94,000 compounds, 6.6% hits; further: on the % scale 0 is the no-effect control and ±100 the full control effect; nearly all actives have a fitted effect of over 60% in size
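Cytotoxicity was scored by loss of ATP-coupled luminescence (CellTiter-Glo) in HEK 293 cells. Compound treatment ran 48 or 72 hr at 37 degree Celsius, 5% CO2, 95% humidity.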
Npr1 antag conf: confirmation of human Npr1 natriuretic peptide receptor antagonists | shares compounds with NPR1 antag | HEK293 hNpr1 cGMP GloSensor luminescence, ANP-stimulated | Potency, µM (top dose mostly 57.6 µM), inactives show at the top dose activity change, negative = inhibition, hits mostly inhibitors | 1,400 compounds, 76% hits; calls by dose curve; further: nearly all actives have a fitted effect of over 70% in size
NPR2 antag: selectivity test of Npr1 antagonists against human Npr2; shares compounds with NPR1 antag; Potency, µM (highest dose often 57.6 µM), for inactives: at the top dose activity change, negative = inhibition, most hits filed as inhibitors; AID 1347046; HEK293 hNpr2 GloSensor cGMP luminescence, CNP-stimulated; 1,400 compounds, 67% hits; calls by dose curve; further: nearly all actives have a fitted effect of over 70% in size
FLuc inh counter: counter-screen for Npr1 antagonists: firefly luciferase inhibitors; 1,400 compounds, 0.7% hits; shares compounds with NPR1 antag; AID 1347047; Potency, µM (series often up to 57.6 µM), for inactives: at the highest dose activity change, negative = inhibition, most hits filed as inhibitors; purified FLuc enzyme, luminescence, Km substrate; further: 0% is about no effect
GloSensor cGMP: reduces cGMP signal in GloSensor control cells. shares compounds with NPR1 antag. HEK293 GloSensor cGMP, SNP-stimulated, luminescence. Potency, µM (doses to about 57.6 µM), for inactives: top-dose activity change, negative = inhibition, most hits filed as inhibitors. 1,400 compounds, 69% hits. AID 1347051; calls by dose curve; further: on the % scale 0 is the no-effect control and ±100 the full control effect; nearly all actives have a fitted effect of over 70% in size
The depositor's hits bear a star; i = inactive; ? = inconclusive; . = not tested or not shown; ! = a repeat was not active; [ ] = dose if it differs, or a comment. An excerpt weighted towards active compounds, which were near 11% of everything screened. Unless noted, the call rests on the fitted dose curve; in most records, active means well fitted curve in the direction sought with a large enough effect; inconclusive means small, poorly fitted or top-dose-only effect, or another doubt; inactive means no such curve, though single readings can be large; an effect the other way counts as inactive or inconclusive. Potency means the concentration at half of the fitted maximal effect.

SMILES	Luciferase inh	NIH3T3 tox	NPR1 antag	HEK293 tox	Npr1 antag conf	NPR2 antag	FLuc inh counter	GloSensor cGMP
COc1ccc(C(=O)N2CCN(c3cc(-c4cccs4)[nH]n3)CC2)c(C)c1	i	?	11.2µM*	50.1µM*	19.3µM*	19.3µM*	0.4%	15.3µM*
O=C(c1ccc(Oc2ccccc2)cc1)N1CCOCC12CCN(Cc1ccccc1)CC2	i	?	-18.6%	?	.	.	.	.
COc1cccc(CC(=O)N2CCN(C(=O)c3nnn4c3COC(c3ccc(C)cc3)C4)CC2)c1 (stereo not drawn)	i	-6.7%	?	?	24.3µM*	?	3.6%	?
O=C(CCC1CCCN(S(=O)(=O)c2cccc(F)c2)C1)NC1CCCCC1 (stereo not drawn)	i	?	15.8µM*	?	27.3µM*	24.3µM*	0.0%	24.3µM*
CCCCSCc1cc(C(=O)N2C[C@H](OCC)[C@@H](O)C2)oc1C	i	2.4%	0.2%	2.6%	.	.	.	.
O=C(c1ccco1)N1CCCn2cc(-c3ccccc3F)nc21	i	-13.0%	-8.0%	-15.9%	.	.	.	.
O=C(NCc1ccccc1Cl)c1cc2n(n1)CC(c1ccc(Cl)cc1)OC2 (stereo not drawn)	i	?	?	?	?	?	-1.6%	?
c1ccc(CNc2cc3c(cn2)CN(Cc2cccnc2)CCN3)cc1	i	-68.2%[138 µM]	-13.1%[70.6 µM]	-66.1%[172 µM]	.	.	.	.
O=C(c1ccc(Cl)cc1Cl)N1CCN(c2cc(-c3cccs3)[nH]n2)CC1	i	8.91µM*	10µM*	44.7µM*	24.3µM*	19.3µM*	1.2%	21.7µM*
CNC(=O)C(C)(C)N1CCC[C@H]1C(=O)N1CCC(C)CC1	i	-25.3%[138 µM]	2.5%[70.6 µM]	-23.9%[172 µM]	.	.	.	.
COc1ccc(CN2C[C@H]3CN(Cc4ccc([N+](=O)[O-])cc4)CCN3C2=O)cc1	i	?	22.4µM*	?	15.7µM*	17.7µM*	-0.3%[86.2 µM]	15.7µM*
CC1=NS(=O)(=O)N(C)C=C1C(=O)OCc1nc(Cc2ccc(C)cc2)no1	i	-21.5%	11.2µM*	-27.5%	21.7µM*	?	1.8%	19.3µM*
COc1ccccc1CNC(=O)C1CCN(C(=O)c2ncn3c2COC(c2ccc(C)cc2)C3)CC1 (stereo not drawn)	?	-1.0%	-0.7%	-3.1%	.	.	.	.
Cc1cc(=O)n(CC(=O)N[C@@H]2CCOC[C@H]2Oc2ccccn2)nc1C	i	i	0.7%	i	.	.	.	.
CCN1CCN(C(=O)c2cc(-c3cc(Cl)cc(Cl)c3)nc3c2cnn3C)CC1	.	-25.0%	.	-2.3%	.	.	.	.
COc1ccc(-c2cccc(C(=O)N(C)C)c2)nn1	.	-21.9%[138 µM]	.	-16.4%[172 µM]	.	.	.	.
Nc1ncccc1CN1CCC2(CC1)COCCN2C(=O)OCc1ccccc1	i	?	7.94µM*	?	11.1µM*	11.1µM*	2.4%[86.2 µM]	11.1µM*
COc1cc(OC)cc(C(=O)N2CCCN(c3cc(-c4ccc(Br)cc4)[nH]n3)CC2)c1	i	31.6µM*	11.2µM*	39.8µM*	24.3µM*	21.7µM*	-1.7%	27.3µM*
FC(F)(F)c1cccc2c(N3CCOC(C(F)(F)F)C3)ccnc12 (stereo not drawn)	i	-45.8%	10µM*	?	24.3µM*	?	4.5%	19.3µM*
CCC(=O)N(C1CCOCC1)C1CCN(Cc2cc(F)ccc2F)CC1	i	i	1.6%	4.4%	.	.	.	.
COc1ccc(-n2nc(C3CCN(Cc4cccc5ccccc45)CC3)[nH]c2=O)cc1	i	?	11.2µM*	?	24.3µM*	24.3µM*	-0.2%	27.3µM*
CN(Cc1ccccc1)C(=O)[C@H]1C[C@@H](O)[C@H](O)[C@@H]2N=C(Nc3ccc(Cl)cc3)S[C@@H]21	i	-0.7%	-1.7%	4.9%	.	.	.	.
CCC(=O)NCC12CCCC=C1N(C)C(=O)CC2 (stereo not drawn)	i	i	-3.8%	i	.	.	.	.
Cc1cn2nc(C(=O)NCc3ccccc3Cl)cc2c(N2CCCC2)n1	i	?	0.4%	-26.9%	.	.	.	.
COc1ccccc1CC(=O)N1CCN(C(=O)c2nnn3c2COC(c2ccc(C)cc2)C3)CC1 (stereo not drawn)	i	-32.9%	10µM*	?	19.3µM*	19.3µM*	2.3%	15.3µM*
SMILES	Luciferase inh	NIH3T3 tox	NPR1 antag	HEK293 tox	Npr1 antag conf	NPR2 antag	FLuc inh counter	GloSensor cGMP
O=C(c1cccs1)N1CCC2(CC1)CC(Cc1ccc(F)cc1)CCO2 (stereo not drawn)	i	?	11.2µM*	?	27.3µM*	27.3µM*	-2.1%	27.3µM*
COc1ccc(-c2nc(C(=O)NC3CC3)n3ccccc23)cc1	?	?	2.7%[70.6 µM]	?	.	.	.	.
CCN(C)C(=O)CC1=CSC2=NC(C)=C(C(=O)OC(C)(C)C)C(c3ccc(Cl)cc3)N12 (stereo not drawn)	i	?	-24.3%	?	.	.	.	.
O=C1N(Cc2cccnc2)C[C@H]2CN(Cc3ccc(C(F)(F)F)cc3)CCN12	i	?	10µM*	?	12.5µM*	17.7µM*	2.2%[86.2 µM]	12.5µM*
COc1ccc(-c2cc(-c3cccc(NC(C)=O)c3)cn3cncc23)cc1	?	?	-17.6%[70.6 µM]	?	.	.	.	.
Cc1ccc(NC(=O)c2ccc3nc(-c4ccccn4)oc3c2)cc1	.	-27.0%	.	?	.	.	.	.
COc1ccc(-c2cc(N3CCCN(C(=O)c4cccc(Cl)c4)CC3)n[nH]2)cc1	i	?	?	?	24.3µM*	13.7µM*	2.9%	-0.9%
CCCN(CC1CCOC1)C(=O)Nc1ccccc1 (stereo not drawn)	i	-8.2%	-0.5%	-4.1%	.	.	.	.
